Data taken from PubChem BioAssay (NCI).
The panel holds about 79,000 compounds, 15% with a hit somewhere; the sample as a whole holds those more often. Cut-off read from the data, not from the text of the source: active = growth inhibition above about 70%; inactive = the rest.

How the values were obtained:
[1] = NCI Yeast Anticancer Drug Screen. Data for the rad50 strain (AID 155);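 note: 0% = growth of vehicle-only cultures of the same strain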; details: S. cerevisiae rad50 strain growth inhibition; at 50.0 µM; hits give high values
Summary of the method: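 Growth of the mutant yeast was measured after compound exposure and referenced to vehicle-treated cultures.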

[2] = NCI Yeast Anticancer Drug Screen. Data for the mec2-1 strain (AID 157); details: S. cerevisiae mec2-1 strain, at 50.0 µM, hits give high values
Summary of the method: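 Each compound was tested on mec2-1 yeast, a strain altered in DNA damage repair or cell cycle control. Growth inhibition is reported relative to vehicle.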

[3] = NCI Yeast Anticancer Drug Screen. Data for the sgs1 mgt1 strain (AID 161);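 note: 0% = growth of cultures given vehicle only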; details: S. cerevisiae sgs1 mgt1 strain, at 50.0 µM, hits give high values
Summary of the method: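 Genetically altered yeast, compound exposure, growth inhibition relative to vehicle.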

[4] = NCI Yeast Anticancer Drug Screen. Data for the cln2 rad14 strain (AID 165);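 note: 0% = growth equal to vehicle treated cultures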; details: S. cerevisiae cln2 rad14 strain, at 50.0 µM, hits give high values
Summary of the method: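 Test compounds were added to cln2 rad14 yeast cultures; inhibition of growth was then determined by comparison with vehicle treatment.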

[5] = NCI Yeast Anticancer Drug Screen. Data for the bub3 strain (AID 167); details: S. cerevisiae bub3 mutant strain, at 50.0 µM, hits give high values
Summary of the method: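 Whole-cell yeast assay. The mutant strain was incubated with compounds, and growth inhibition was determined by comparison with vehicle-treated cells.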

[6] = NCI Yeast Anticancer Drug Screen. Data for the mlh1 rad18 strain (AID 175); details: S. cerevisiae mlh1 rad18 strain growth inhibition; at 50.0 µM; hits give high values
Summary of the method: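 Inhibition values reflect reduced growth of mutant yeast versus vehicle-treated controls following compound exposure; the mutations affect DNA damage repair.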

Measured: growth inhibition

O=c1cc[nH]c2ccc(Cl)cc12
inactive: [1] -10.2% | [2] 5.3% | [3] -4.4% | [4] -33.4% | [5] -7.1% | [6] -1.45%

N#CCCN(c1ccc(C=Nc2ccccc2Cl)cc1)S(=O)(=O)c1ccccc1
inactive: [1] -18.1% | [2] -9.8% | [3] -13.7% | [4] 4.25% | [5] -6.5% | [6] 16.2%

O=[N+]([O-])c1ccc(N/N=C/CCCCO)c([N+](=O)[O-])c1
inactive: [1] 13.3% | [2] -4.65% | [3] -0.6% | [4] -30.6% | [5] 9.85% | [6] -5.8%

COc1cc(O)c2c(c1)Cc1cc(C)cc(O)c1C2=O
inactive: [1] 10.2% | [2] -1% | [3] 6.2% | [4] 22.5% | [5] 16.6% | [6] 1.65%

O=C(c1ccc(Cl)cc1Cl)N1CCCCC1
inactive: [1] 1.45% | [2] -6.15% | [3] 1.75% | [4] -1.25% | [5] 4.9% | [6] 0.15%

Cc1nn(C)c2c1C(=O)N(C)CC(=O)N2C
inactive: [1] -25.1% | [2] -38.9% | [3] -22.9% | [4] -14.2% | [5] -20.8% | [6] -8.25%

O=C(/C(=C(/[O-])C(F)(F)F)[n+]1cccc2ccccc21)C(F)(F)F
inactive: [1] -8.6% | [2] -4.65% | [3] -11.2% | [4] -10.4% | [5] -1.4% | [6] 5.2%

CCOC([O-])=N/C(=N/[n+]1ccc(C)cc1)c1ccccc1
inactive: [1] 8.35% | [2] 5.55% | [3] -3.45% | [4] -16.1% | [5] -15.1% | [6] -12.5%

NC(=S)c1cccc(C(N)=S)n1
inactive: [1] 18.7% | [2] 19.9% | [3] 23.9% | [4] -27.9% | [5] 22.6% | [6] 26.6%

O=c1[nH]c(=S)[nH]c2ncn(C3OC(CO)C(O)C3O)c12 (stereo unspecified)
inactive: [1] -13.4% | [2] -3.85% | [3] -8.15% | [4] -9.6% | [5] 5.65% | [6] -0.6%

Cc1cc(C)c2ccc(=O)[nH]c2n1
inactive: [1] -2.8% | [2] -9% | [3] 2.6% | [4] -3.05% | [5] 8.75% | [6] 8.2%

N/N=C(\N)SCc1ccc(N=C=S)cc1
inactive: [1] -4.8% | [2] 6.85% | [3] 17.4% | [4] 18.9% | [5] 16.5% | [6] 15.5%

COc1ccc(SC2=CC(=O)c3ccccc3C2=O)cc1
inactive: [1] 41% | [2] 11.2% | [3] 34.2% | [4] -16.4% | [5] -11.6% | [6] 30.6%

CCOCCCN
inactive: [1] 37.5% | [2] 16.7% | [3] 6.85% | [4] 3.4% | [5] 16.9% | [6] 5.25%

CCN(CC)CC(=O)N1CCc2c([nH]c3ccccc23)C1c1cccnc1 (stereo unspecified)
inactive: [1] -40.1% | [2] -21.4% | [3] -11.6% | [4] -5.95% | [5] -35.5% | [6] -34.5%

O=C(C=C1CCCCC1)c1ccccc1
inactive: [1] 12.9% | [2] -6.35% | [3] 7.45% | [4] -6.2% | [5] 2.9% | [6] 5.25%

CCN(CC)CCN(C(=Nc1ccccc1)N1CCOCC1)c1ccccc1
inactive: [1] -19.8% | [2] -40.5% | [3] 3.6% | [4] -3.8% | [5] 4.8% | [6] -11.9%

O=[N+]([O-])c1ccc(CC(Cl)c2ccccn2)cc1 (stereo unspecified)
inactive: [1] 18.9% | [2] 9.85% | [3] 19.1% | [4] -11.4% | [5] 22.2% | [6] 42.2%

O=C(O)CCS.[Cu+2]
inactive: [1] -11.8% | [2] -25.3% | [3] -9.05% | [4] -10.7% | [5] -29.9% | [6] -14.8%

CCCCCCCCC(=O)c1ccc(N=Nc2ccc(OCC)cc2)cc1
inactive: [1] -6% | [2] 12.9% | [3] -5.5% | [4] -8.55% | [5] 3.15% | [6] -14.8%

Cc1ccc(S(=O)(=O)C2=c3nc4ccccc4cc3=C3C(=O)c4ccccc4C(=O)C32)cc1 (stereo unspecified)
inactive: [1] -14.3% | [2] -18.9% | [3] -20.8% | [4] -75.9% | [5] -24.4% | [6] -3.7%

O=C(Oc1c(OC(=O)c2ccccc2)c2ccccc2c2ccccc12)c1ccccc1
inactive: [1] 3.2% | [2] 9.35% | [3] 7.85% | [4] -1.7% | [5] -1.25% | [6] 20.4%

O=C(Cl)C=Cc1ccc([N+](=O)[O-])cc1 (mixture of isomers)
inactive: [1] 4.7% | [2] 6.7% | [3] -0.25% | [4] -6.65% | [5] 2.15% | [6] 1.95%

COC(=O)CCC(=O)c1ccc2c(c1)CC1(C2)Cc2ccc(C(=O)CCC(=O)OC)cc2C1
inactive: [1] -1.45% | [2] -30.6% | [3] -22.4% | [4] 5.35% | [5] -20.1% | [6] 2.9%

O=C1CC2C3CC(Br)C4C3CC2C14 (stereo unspecified)
inactive: [1] 4.95% | [2] -0.25% | [3] 1.75% | [4] 6.5% | [5] 7.2% | [6] 4.75%

N#CCCP(=O)(O)CO
inactive: [1] -6.5% | [2] -13.3% | [3] 1.1% | [4] 0.1% | [5] 3.9% | [6] -26.7%

Nc1c(I)cc([N+](=O)[O-])cc1I
inactive: [1] 32.8% | [2] 2.6% | [3] 18% | [4] -16.4% | [5] 25.9% | [6] 19.9%

O=S(=O)(C(c1ccccc1)C(O)(c1ccccc1)c1ccccc1)N1CCCC1 (stereo unspecified)
inactive: [1] 29.6% | [2] -0.45% | [3] 27.4% | [4] -21.8% | [5] 1.25% | [6] 22.6%

CS(=O)(=O)c1ccc(/C=C2/C=Cc3ccccc32)cc1
inactive: [1] 19.1% | [2] 13.2% | [3] 6.35% | [4] 15.4% | [5] 30.2% | [6] 14.7%

C=CCOC(=O)OCCOC(=O)OCC=C
inactive: [1] 6.4% | [2] -4.7% | [3] -2.05% | [4] -1.55% | [5] 24.1% | [6] -1.55%

O=[N+]([O-])c1cccc(SNSc2cccc([N+](=O)[O-])c2)c1
inactive: [1] 29% | [2] 12.8% | [3] 8.4% | [4] -35.5% | [5] 9.8% | [6] 23.8%

Cc1cc2c(cc1C)[n+](=O)c(C(=O)C/C(=N/OCCCc1ccccc1)C(=O)Nc1cc(Cl)ccc1Cl)c(C)n2[O-]
inactive: [1] -35.1% | [2] 1.8% | [3] -7.2% | [4] 19.2% | [5] 9.1% | [6] -10.3%

O=C(Nc1ccccc1)NC1CCCC1
inactive: [1] 4.65% | [2] 7.85% | [3] -1.8% | [4] -5.5% | [5] -12.2% | [6] -1.2%

O=Cc1cc2c(cc1-c1cc3c(cc1C=O)OCO3)OCO2
inactive: [1] -3.4% | [2] 8.25% | [3] 6.6% | [4] 9.85% | [5] 13.1% | [6] 0.75%

C/C=C(/C)C(=O)O[C@@H]1c2c(C)coc2C(=O)[C@@]2(OC(C)=O)CCC[C@@](C)(O)[C@@]12C
inactive: [1] 26.8% | [2] 9.55% | [3] 24.3% | [4] 22.6% | [5] 39.4% | [6] 43.9%

CCOC(=O)NC(Nc1ccc(F)c(F)c1)(C(=O)OCC)C(F)(F)F (stereo unspecified)
inactive: [1] 5.4% | [2] -1.3% | [3] -9.1% | [4] 15.4% | [5] 9.75% | [6] 39.5%

NCCNC(=O)CCC(CN(CC(=O)O)CC(=O)O)N(CC(=O)O)CC(=O)O (stereo unspecified)
inactive: [1] 42.8% | [2] 69.7% | [3] 44% | [4] 57% | [5] 39% | [6] 42.7%

CCCC(=O)Oc1ccc(C(=O)OC)cc1
inactive: [1] 8.4% | [2] -10.8% | [3] -11.9% | [4] -24.8% | [5] -16.4% | [6] 13.3%

CSc1ccc(NC(=O)Nc2cc(C)ccn2)cc1
inactive: [1] 5.8% | [2] -11.1% | [3] -45.7% | [4] -37.8% | [5] -61% | [6] 10.6%

Cc1nc2ccccc2n1CCC(N)=O
inactive: [1] 24.6% | [2] -2.1% | [3] 6.1% | [4] 12.3% | [5] -26.9% | [6] -2.35%

O=C(OCCSC(=S)N1CCCCC1)c1ccccc1
inactive: [1] -13.5% | [2] -8.6% | [3] 2.4% | [4] -11.9% | [5] 16.6% | [6] -0.4%
